Measured values reported in PubChem BioAssay AID686979 (National Center for Advancing Translational Sciences (NCATS), 2013).
Where “and” joins values, the source holds several entries; their conditions need not be identical. Equal values may be shown once. Screen size: about 420,000 compounds; about 50,000 (12%) were called active. Roughly 26% stayed inconclusive and do not appear here. The full list was thinned out, with actives kept by preference. Unmarked numbers belong to inactive results. Calls follow the shape of the dose curve; as a rule, active = well fitted inhibition curve with a large enough effect; inconclusive = small, poorly fitted or top-dose-only effect; inactive = flat fitted curve, though single readings scatter.

Assay: qHTS for Inhibitors of human tyrosyl-DNA phosphodiesterase 1 (TDP1): qHTS in cells in presence of CPT; also: nearly all actives have a fitted effect of over 55% in size
Conditions: chicken DT40 Tdp1-/-;hTDP1 cells + 20 nM CPT, ATP luminescence, 48 h; series mostly up to 46.2 µM; activity change, negative = growth inhibition: at the top concentration
Procedure, shortened: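 Chicken DT40 Tdp1-/- cells stably complemented with human TDP1 were seeded at 400 cells/well in medium containing 20 nM camptothecin, exposed to pin-transferred compounds, and grown at 37 °C for at least 48 hr. Viability was read as ATP luminescence.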
% is scaled to controls: 0 for no effect and ±100 for the full control effect; potency is read from the fitted curve at half-maximal effect.

Row | SMILES | Potency | activity change, negative = growth inhibition
1 | O=C(COc1ccc(-c2ccccc2)cc1)NN=C1CCCC1 | – | 6.33%
2 | COC(=O)c1cc(NC(=O)Cc2ccccc2[N+](=O)[O-])ccc1Cl | – | -7.47%
3 | COc1cccc(C(=O)Nc2nnc(S(=O)(=O)N(C)c3ccccc3)s2)c1 | – | -2.7%
4 | Cc1n[nH]c(=O)c2c1nnn2Cc1ccc(F)cc1 | – | -4.85%
5 | c1coc(CNc2ncnc3ccccc23)c1 | 7.08 µM (active) and 10.3 µM (active) | –
6 | Cc1ccc(C(NC(=O)C2CCN(CCOc3ccc(Cl)cc3Cl)CC2)c2ccccn2)cc1 (stereo unspecified) | 25.9 µM (active) | –
7 | Cc1ccc2ncc(C(=O)Nc3ccc(OC(F)(F)F)cc3)c(=O)n2c1 | – | -0.0066%
8 | Cc1cccc(CCNS(=O)(=O)c2ccc3c(c2)NC(=O)CO3)c1 | – | -23.9%
9 | Cn1ccsc1=NC(=O)c1cc(S(=O)(=O)N2CCOCC2)ccc1Cl | – | 0.0181%
10 | Cc1ccc(S(=O)(=O)N(Cc2cc3ccccc3[nH]c2=O)CC2CCCO2)cc1 (stereo unspecified) | – | -17.1%
11 | CCOc1cc(NC(=S)NCc2ccco2)c(OCC)cc1NC(=O)c1ccco1 | – | -16.1%
12 | CCS(=O)(=O)N1CCC(n2c(C)nc3cccnc32)CC1 | – | 7.09%
13 | CC1(C(=O)NS(=O)(=O)c2ccccc2)CCN1C(=O)Cc1ccc(-c2ccccc2)cc1 (stereo unspecified) | – | -7.34%
14 | CCc1ccc(CN(C)C(=O)C2CCC(=O)N(Cc3cccc(OC)c3)C2)nc1 (stereo unspecified) | – | -25%
15 | CSCCC(NC(=O)COc1ccccc1)C(=O)OCCOc1ccc(Br)cc1 (stereo unspecified) | – | -7.17%
16 | CC(=O)c1c(C)oc2ccc(NS(=O)(=O)c3ccc(C(=O)O)cc3)cc12 | – | 0.313%
17 | CC(=O)c1sc(NC(=O)c2ccc(C)cc2)nc1C | – | 1.92%
18 | CCc1cccc(CC)c1NC(=S)Nc1ccc2cn[nH]c2c1 | – | -26.3%
19 | O=C(c1cnccn1)N1CCN(S(=O)(=O)c2cccc(Cl)c2)CC1 | – | -5.64%
20 | CC(=O)c1ccccc1NC(=O)COC(=O)C1COc2ccccc2O1 (stereo unspecified) | – | 0.997%
21 | Cn1c(=O)c2c(nc(SCC(=O)Nc3ccc(F)cc3)n2Cc2ccccc2)n(C)c1=O | 4.61 µM (active) | –
22 | CSc1ccccc1NC(=O)Cc1ccc(Br)cc1 | – | -16.6%
23 | FC(F)(F)c1ccc2c3n(nc2c1)CCN=C3c1ccc(Cl)cc1 | – | -26.9%
24 | O=C(/C=C/[C@H]1O[C@@H](n2cnc3c(NC(=O)c4ccccc4)ncnc32)[C@H](O)[C@@H]1O)NCc1ccccc1 | – | -25.5%
25 | CSCC[C@H](NC(=O)OC(C)(C)C)C(=O)N/N=C/c1cc2ccc(C)cc2nc1Cl | – | -28.8%
26 | O=C(COc1ccc(S(=O)(=O)N2CCCC2)cc1[N+](=O)[O-])N1CCCCC1 | – | -18.7%

Row | SMILES | Potency | activity change, negative = growth inhibition
27 | COc1ccccc1CN1CCCC(N2CCN(c3ccc(F)cc3)CC2)C1 (stereo unspecified) | – | -27.6%
28 | CC(=O)c1c(C)c[nH]c1C | 23.1 µM (active) | –
29 | CCOC(=O)c1cnc(Nc2nc3ccccc3o2)nc1CSC(=S)N1CCCCC1 | 0.146 µM (active) | –
30 | CCCN1C2CCCC1CC(NC(=O)c1cccc(OC)c1)C2 (stereo unspecified) | – | -5.4%
31 | CN(C)C(=O)[C@@H]1C[C@@H](Sc2nc3ccccc3[nH]2)CN1Cc1ccc(Cl)cc1 | – | 0.0416% [at 9.04 µM]
32 | CCOc1ccc(N(CC(=O)Nc2cccc(OC)c2)S(C)(=O)=O)cc1 | – | -24.5%
33 | COc1ccc(C(=O)Nc2c(N)nc(SCC(=O)Nc3ccc(C(C)=O)cc3)[nH]c2=O)cc1 | – | -4.08%
34 | CC1CCCCC12NC(=O)N(CC(=O)N1CCN(c3ccccc3)CC1)C2=O (stereo unspecified) | – | -14.3%
35 | CCCCC(NS(=O)(=O)c1ccc(C)cc1)C(=O)Oc1ccc2c3c(c(=O)oc2c1)CCC3 (stereo unspecified) | – | -28.7%
36 | Cc1c(Cl)cccc1NC(=S)NCC(O)c1ccccc1 (stereo unspecified) | – | 4.14%
37 | COc1ccc(Cl)cc1C=CC=NNC(=O)c1ccncc1 | – | -28.1%
38 | CC(OC(=O)CNC(=O)c1ccco1)C(=O)Nc1ccc(Cl)cn1 (stereo unspecified) | – | 3.92%
39 | COCC1CCCN(C(=O)c2ccc3oc(C(C)C)nc3c2)C1 (stereo unspecified) | – | -8.78%
40 | CC1(C(=O)NCc2cccc3ccccc23)CCN1Cc1ccc(-c2ccccc2)o1 (stereo unspecified) | 23.1 µM (active) | –
41 | Cc1cc(N2CCN(c3cccc(C(F)(F)F)c3)CC2)n2nc(-c3ccccc3)nc2n1 | – | -1.02%
42 | CCOc1ccccc1C(=O)Nc1ccc2c(c1)N(C)C(=O)c1ccccc1S2 | 4.61 µM (active) | –
43 | O=C(CN1C(=O)CCS(=O)(=O)c2ccccc21)NCc1ccc(F)cc1 | – | 2.03%
44 | ClC/C=C/C[n+]1ccccc1Cl | – | -26.5%
45 | CC(C)C(=O)Nc1nnc(SCC(=O)N2C(C)CCCC2C)s1 (stereo unspecified) | – | 4.9%
46 | CCC(C)(C)C1CCC(=NNC(=O)c2ccc(Br)o2)CC1 (stereo unspecified) | – | -18.5%
47 | N#Cc1cccc(OC(=O)c2ccc3c(=O)n4c(nc3c2)CCC4)c1 | – | -29.3%
48 | CC(=O)c1ccc(Nc2nc(C(N)c3ccccc3Cl)cs2)cc1 (stereo unspecified) | 14.6 µM (active) | –
49 | Cc1ccc(S(=O)(=O)N2CCCC2C(=O)OCc2nc3sc(C)c(C)c3c(=O)[nH]2)cc1 (stereo unspecified) | – | -12.6%
50 | Cc1cccn2c(=O)nc(SCC(=O)NCc3ccccc3Cl)nc12 | – | -0.21%
51 | O=S(=O)(NC1CC1)c1ccc(F)c(F)c1 | – | 16.7%
